Measured values reported in the supplement of paper PMC10646978.
± gives the standard deviation.

Columns and labels:
Conditions in all cases: modulator concentration 10 µM
[1] = tested on: RAW-Dual (murine macrophage reporter line); assay: NF-kB reporter (SEAP) activity fold change vs agonist alone; higher = enhanced NF-kB activity
Outline: (§1)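 In 384-well plates holding 50 000 RAW-Dual murine macrophage reporter cells per well, compound at 10 μM final was pre-incubated for 1 hour at 37 °C, after which a PRR agonist was added overnight. Supernatant SEAP read with QUANTI-Blue at 620 nm absorbance reported NF-κB, and Lucia luciferase read with QUANTI-Luc luminescence reported IRF. Fold change values come from dividing each reporter signal by the mean of agonist-only control wells on the same plate, averaged over replicate plates with propagated errors.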

[2] = tested on: RAW-Dual (murine macrophage reporter line); assay: IRF reporter (Lucia luciferase) activity fold change vs agonist alone; higher = enhanced IRF activity
Outline: as §1

[3] = tested on: RAW-Dual (murine macrophage reporter line); assay: viability score (confluency relative to resting cells, overnight) (fraction); higher = more viable, active = viable (0.7 or more)
Outline: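 A compound met the cutoff when both of two confluency masks exceeded 70% of resting cells. Those masks were made with IncuCyte software from IncuCyte images of RAW-Dual macrophages treated overnight at 10 μM final. This is the basis of the viability score, which is confluency relative to resting cells.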

[4] = agonist: CpG ODN 1826 0.5 ug/mL

SMILES | NF-kB reporter [1, 4] | NF-kB reporter ([1]; agonist: LPS 0.1 ug/mL) | NF-kB reporter ([1]; agonist: MPLA […]) | IRF reporter ([2]; agonist: 3'3'-cGAMP 10 ug/mL) | IRF reporter ([2]; agonist: LPS 0.1 ug/mL) | IRF reporter ([2]; agonist: MPLA […]) | viability score [3]
O=C(c1ccc(F)cc1)N(C1CCCCC1)C1CCCCC1 | 0.68 ± 0.053 | 0.921 ± 0.067 | 1.07 ± 0.1 | 0.959 ± 0.033 | 1.28 ± 0.14 | 1.4 ± 0.22 | 1.02 (active)
CCOCC(=O)Nc1ccc(N2CCCCC2=O)c(C)c1 | 0.884 ± 0.11 | 0.79 ± 0.11 | 0.828 ± 0.16 | 0.899 ± 0.12 | 1.06 ± 0.14 | 1 ± 0.3 | 0.93 (active)
OCCN1CCN(C(c2cccs2)c2ccc3cccnc3c2O)CC1 (stereo not drawn) | 1.95 ± 0.14 | 0.699 ± 0.036 | 0.66 ± 0.048 | 0.759 ± 0.049 | 0.332 ± 0.027 | 0.26 ± 0.021 | 0.155 (inactive)
CCOc1ccc(S(=O)(=O)N2C3CCC2CC(S(=O)(=O)c2ccccc2)C3)cc1 (stereo not drawn) | 0.976 ± 0.06 | 1.05 ± 0.098 | 0.968 ± 0.053 | 0.977 ± 0.044 | 1.25 ± 0.2 | 1.25 ± 0.29 | 0.978 (active)
Cc1cc(OCC(=O)NCCn2nc(C3CC3)ccc2=O)cc(C)c1Cl | 0.861 ± 0.2 | 1 ± 0.055 | 1.01 ± 0.064 | 0.956 ± 0.039 | 0.823 ± 0.14 | 1.01 ± 0.26 | 0.778 (active)
CC(C)c1ccccc1NS(=O)(=O)c1ccccc1 | 0.866 ± 0.072 | 0.766 ± 0.039 | 1.05 ± 0.11 | 1.08 ± 0.066 | 1.4 ± 0.089 | 1.53 ± 0.16 | 0.857 (active)
CCOC(=O)C1=C(C)NC(C)=C(C(=O)OCC)C1c1ccc(F)cc1 | 0.796 ± 0.067 | 0.729 ± 0.059 | 1.8 ± 0.067 | 1.05 ± 0.037 | 0.987 ± 0.059 | 4.4 ± 0.55 | 0.244 (inactive)
CC1(C)COC(=O)C1=NNc1ccc([N+](=O)[O-])cc1 | 1.02 ± 0.1 | 1.09 ± 0.073 | 1.03 ± 0.039 | 1.03 ± 0.21 | 1.05 ± 0.13 | 1.18 ± 0.1 | 0.998 (active)
C#CCOC(=O)CCCC(=O)Nc1ccc([N+](=O)[O-])cc1Cl | 0.957 ± 0.066 | 1.01 ± 0.067 | 0.975 ± 0.062 | 1.01 ± 0.036 | 1.59 ± 0.11 | 1.3 ± 0.21 | 0.999 (active)
